According to PubChem BioAssay AID504912 (The Scripps Research Institute Molecular Screening Center, 2011):
The other results are listed elsewhere or left out. Unmarked numbers belong to inactive results. No rule for the calls is given here.

Assay: inverse agonists of MOR-DOR heterodimerization, counter-screen for HTR5A inverse agonist project, cell-based, luminescence (AID 504912);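 also: 0% = cells with DMSO and 100% = wells without cells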
Conditions: U2OS counter-screen cells, complementation luminescence; at 9.3 µM; stronger effect = higher value

Q: Which inhibition does the source give for `Cc1cc(C)n(-c2ccc(Cl)c(C(=O)O)n2)n1` here?
A: The inhibition was -60.3%.

Q: Which inhibition does the source give for `O=c1ccc2c(-c3ccccc3S(=O)(=O)O)c3ccc(O)c(O)c3oc-2c1O` here?
A: The inhibition was -10.2%.

Q: Which inhibition does the source give for `Cc1noc(C)c1COc1cccc(C(=O)Nc2cccnc2)c1` here?
A: The inhibition was 3.69%.

Q: Which inhibition does the source give for `CCCCCCCCc1c(O)nc(-n2[nH]c(C)c(CCO)c2=O)[nH]c1=O` here?
A: Its inhibition is -29.4%.

Q: With `O=C(/C=C/c1ccc(Cl)c([N+](=O)[O-])c1)c1ccc(O)cc1` as the compound, how does the inhibition read?
A: The inhibition was -15.2%.

Q: For `CCOC(=O)NC(=O)C(=CNc1cccc(OC)c1)C(=O)NC(=O)OCC`, which inhibition is on record?
A: The inhibition was -172%.

Q: For `COc1ccc(-c2nnc(SC(C)C(=O)NC3CC3)o2)cc1` (configuration not stated), which inhibition is on record?
A: Its inhibition is -19.6%.
